Hit rate of the full screen: of about 320,000 compounds, about 2,100 (0.66%) were called active. Inconclusive results (about 53%) are left out. Calls follow the shape of the dose curve; as a rule, active = well fitted inhibition curve with a large enough effect in the signal ratio, with a control signal flat (not every such curve was filed as active); inconclusive = small, poorly fitted or top-dose-only effect, or effect the other way, or a change in a side signal; inactive = flat fitted curve, though single readings scatter; the % refers to the signal ratio. The entries come from a sample that favours actives as a whole.
Test: qHTS Assay for Lipid Storage Modulators in Drosophila S3 Cells;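 as to cell number change: cells counted by Cell Tracker Red CMTPX staining in the red channel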; as to lipid storage change, negative = inhibition: % is scaled to controls: 0 for no effect and ±100 for the full control effect
Details: BODIPY lipid droplet fluorescence, 18-24 h, cells fed with added oleic acid; cell number change: measured here: cell count max response; series mostly up to 46.1 µM; lipid storage change, negative = inhibition: at the top concentration
In short: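 Drosophila S3 cells got compounds at several concentrations plus oleic acid (400 uM solution). Laser-scanning cytometry with 488 nm excitation read lipid droplets at 500-530 nm and cells at 575-640 nm. Percent activity was relative to 20 uM Triacsin C.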
For CCOc1cc(/C=N\NC(=O)OC)ccc1OC(=O)c1ccco1, the “lipid storage change, negative = inhibition” value was 5.55% (inactive) and the cell number change was 10.8%.
For CC(=O)/C(=C/Nc1ccc(Oc2ccccc2)cc1)c1ccccc1, the “outcome” value was “inactive”.
For CC12CCC(c3c(C(=O)O)nn(-c4ccccc4)c31)C2(C)C (stereo not given), the “lipid storage change, negative = inhibition” value was -12.8% (inactive) and the cell number change was 7.24%.
With N#C/C(=C\c1ccc(-c2ccc(F)cc2)o1)C(=O)Nc1nc(-c2cccs2)cs1 the “lipid storage change, negative = inhibition” value was -27.8% (inactive) and the cell number change was -13%.
For O=C(CN(Cc1ccccc1)C(=O)CCC(=O)Nc1ccccn1)NCc1ccc(F)cc1, the “outcome” value was “inactive” and the cell number change was 7.92%.
In the case of CC1CCN(Cc2nnnn2-c2ccc(Cl)cc2)CC1, the Potency is reported as 13 µM (active) and the cell number change is reported as -6.07%.
For CCS(=O)(=O)Nc1ccc(C2=NN(S(=O)(=O)c3ccc(F)cc3)C(c3ccco3)C2)cc1 (stereo not given), the “lipid storage change, negative = inhibition” value was -3.66% (inactive) and the cell number change was 4.44%.
With O=C(O)c1cccc(NC(=S)NC(NC(=O)c2cccc([N+](=O)[O-])c2)C(Cl)(Cl)Cl)c1 (stereo not given) the “lipid storage change, negative = inhibition” value was -6.68% (inactive) and the cell number change was -10.1%.
In the case of NS(=O)(=O)c1ccc(CNC(=O)CSc2nc3ccc(Cl)cc3[nH]2)cc1, the “lipid storage change, negative = inhibition” value is reported as -1.11% (inactive) and the cell number change is reported as -16.1%.
With CC(C)(C)C(=O)COC(=O)c1cc(S(=O)(=O)N2CCCCC2)ccc1N1CCOCC1 the cell number change was -8.75% and the lipid storage change, negative = inhibition was -21.4% [at 0.0737 µM] (inactive).
In the case of Fc1ccccc1CNc1ccc(Cl)cc1, the “lipid storage change, negative = inhibition” value is reported as 12.9% (inactive) and the cell number change is reported as -4.41%.
For Cc1cccc(N2CCN(c3ccc(N4C(=O)CCCC4=O)cc3[N+](=O)[O-])CC2)c1C, the “lipid storage change, negative = inhibition” value was 11.2% (inactive) and the cell number change was 4.71%.
In the case of CC(=O)Nc1cccc(Oc2ncnc3scc(-c4ccccc4)c23)c1, the “lipid storage change, negative = inhibition” value is reported as 9.37% (inactive) and the cell number change is reported as 1.71%.
In the case of CC(=O)N1CCN(S(=O)(=O)c2c(C)n(C)c(=O)n(C)c2=O)CC1, the “lipid storage change, negative = inhibition” value is reported as -16.5% (inactive) and the cell number change is reported as 5.18%.
For CCNC(=O)COc1ccc(/C=C2\COc3ccccc3C2=O)cc1OC, the Potency was 3.66 µM (active).
With CNC(=S)N(Cc1cc2ccc(OC)cc2[nH]c1=O)CC1CCCO1 (stereo not given) the “lipid storage change, negative = inhibition” value was -12.6% (inactive) and the cell number change was -8.74%.
With NC(=O)CSc1cn(CCNC(=O)c2cccs2)c2ccccc12 the “lipid storage change, negative = inhibition” value was 11.3% (inactive) and the cell number change was 22.5%.
With C=C(C)CSc1nnc([C@@H]2CCCN2C(=O)OC(C)(C)C)o1 the “lipid storage change, negative = inhibition” value was 3.39% (inactive) and the cell number change was 9.31%.
In the case of COc1ccc(C(=S)N2CCOCC2)cc1OC(=O)c1ccccc1Cl, the “lipid storage change, negative = inhibition” value is reported as -28.4% (inactive) and the cell number change is reported as 11.8%.
With S=c1[nH]nc(COc2ccc3ccccc3c2)o1 the “lipid storage change, negative = inhibition” value was 7.14% (inactive) and the cell number change was -7.51%.
For CCOc1ccc(S(=O)(=O)NCCc2cn3ccccc3n2)cc1, the “lipid storage change, negative = inhibition” value was 13.3% (inactive) and the cell number change was 6.49%.
In the case of C/C(CC(=O)Nc1cccc(Cl)c1C)=N\NC(=O)Cc1csc(N)n1, the “lipid storage change, negative = inhibition” value is reported as -3.2% (inactive) and the cell number change is reported as 22%.
In the case of CC(=O)N1c2ccccc2NC2=C(C(=O)CCC2)C1c1ccc(F)cc1 (stereo not given), the “lipid storage change, negative = inhibition” value is reported as 0.776% (inactive) and the cell number change is reported as 1.82%.
For CC1CCC(NCCNC(=O)c2ccco2)CC1 (stereo not given), the Potency was 0.82 µM (active) and the cell number change was 15.3%.
For CCOc1cc(C(=O)N=c2sccn2C)ccc1OC(F)F, the Potency was 11.6 µM (active) and the cell number change was -22.3%.
In the case of CCc1ccc(-c2cc(C)no2)cc1S(=O)(=O)N1CC(=O)Nc2ccccc21, the Potency is reported as 4.11 µM (active) and the cell number change is reported as -17.1%.

— PubChem BioAssay AID2685 (National Center for Advancing Translational Sciences (NCATS), 2010)
Potency is read from the fitted curve at half-maximal effect.
